Test in all cases: NCI-60 one-dose screen, 48 h (100 = growth as untreated, 0 = no growth, -100 = all killed)
Common to all, as to conditions: 10 µM unless noted

Assay [1] concerns NCI-H23 lung.
The test system of assay [2] is NCI-H226 lung.
Assay [3] deals with NCI-H322M lung.
Assay [4] concerns HOP-62 NSCLC.
Assay [5] concerns NCI-H460 lung.
Assay [6] has as its system HOP-92 NSCLC.
The test system of assay [7] is NCI-H522 lung.
Assay [8] deals with A549/ATCC NSCLC.
Assay [9] concerns 786-0 renal.
The test system of assay [10] is COLO 205 colon.
Assay [11] relates to DU-145 prostate.
The subject of assay [12] is K-562 leukemia.
The subject of assay [13] is MALME-3M melanoma.
The subject of assay [14] is MDA-MB-231 breast.
For assay [15], the system named is SF-268 CNS.
Assay [16] deals with SF-295 CNS.
Assay [17] concerns SF-539 CNS.
Assay [18] deals with M14 melanoma.
Assay [19] relates to RXF 393 renal.

The structures appear in SMILES notation. This is part of a sample that, as a whole, favours compounds with a hit. Of some 83,000 tested, about 20% had one in any assay.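 Testing used 96-well plates and a 48-hour single-concentration exposure. Example: -40 means 40% of the starting cells died.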 A number with no mark means an inactive call. Calls of active or inactive are those of the source. Rule for the calls: active = growth percent below 10; inactive = the rest.

In the case of `CO/C=C/C(=O)c1cc2cnc3c(=N)cc(NC(=O)C(C)C)c([nH]1)c23`, the growth in [1] is -11.9% (active); in assay [2] it was -40.3% (active); in assay [3], -13.2% (active); in [4], -18.7% (active); in assay [5], 5.42% (active); in [6], -16% (active). In addition, the growth in [7] is 23.8%; in [8], 19.3%; in [9], -44.6% (active); in assay [10], -33.8% (active); in assay [11], 4.45% (active); in assay [12], 3.9% (active). The growth is -77.5% (active) in assay [13]; -31% (active) in assay [14]; -47.4% (active) in assay [15]; -51.6% (active) in assay [16]; -57% (active) in assay [17]; -61.3% (active) in assay [18].

As for `NS(=O)(=O)c1ccc(CCN2C(=O)/C(=C\c3ccc(Cl)cc3)C=C2c2ccc3ccccc3c2)cc1`, the growth is 95.4% in [1]; 80.8% in assay [2]; 92.4% in assay [3]; 72% in assay [4]; 102% in assay [5]; 94% in assay [6]. The growth in assay [7] is 60.9%; in assay [8], 62%; in [9], 93.4%; in assay [10], 100%; in [11], 108%; in [12] it was 96.4%. Further, the growth in [13] is 98.8%; in assay [14], 90.5%; in assay [15], 103%; in assay [16], 99.1%; in assay [17] it was 101%; in assay [18], 95%.

As to `N#CC1(C#N)C(c2cccs2)NC(c2cccs2)C1(C#N)C#N` (centres undefined), the growth was 95% in assay [1]; 102% in assay [2]; 98% in assay [3]; 95% in assay [4]; 110% in [5]; 113% in [6]. Also, the growth is 95.9% in assay [7]; 100% in assay [8]; 101% in [9]; 106% in assay [10]; 102% in [11]; 95.8% in assay [12]. For the same molecule, the growth was 99.2% in [13]; 104% in assay [14]; 98.1% in assay [15]; 95.6% in [16]; 97.6% in assay [17]; 102% in assay [18].

Turning to `COC(=O)C1=C(C(=O)OC)C23C=C(C)C1C2=C(C)C1(CC1)[C@@](C)(O)C3=O` (some centres undefined), the growth in assay [1] was -20.9% (active); in assay [2], -34.8% (active); in [3], -9.66% (active); in [4], -21.7% (active); in [5] it was 0.847% (active); in assay [6], -19.3% (active). Moreover, the growth is -11% (active) in [7]; 1.39% (active) in assay [8]; -20.6% (active) in assay [9]; -51.9% (active) in [10]; 2.57% (active) in [11]; 81% in assay [12]. The growth in [13] was -44.4% (active); in assay [14], 9.08% (active); in [19] it was -64.4% (active); in assay [15], 7.19% (active); in assay [16], -4% (active); in assay [17], -39.6% (active). Also, the growth in assay [18] is -43.1% (active).

On to `C=C1C[C@H](O)[C@H](Br)C(C)(C)[C@@]12CCC(C)=C(Cl)C2`, for which the growth in assay [1] was 12.9%; in assay [2] it was 14.8%; in assay [3], 40.3%; in assay [4], 35.6%; in assay [5], 13%; in [6], 23.6%. Further, the growth in assay [7] was 15.7%; in assay [8], 6.49% (active); in [9], 16.7%; in assay [10], -79.1% (active); in [11], 22.7%; in assay [12] it was 12.3%. The growth in [13] is 38.5%; in assay [14], 22.4%; in assay [15], 30.9%; in assay [16], -3.01% (active); in assay [17], 34%.

As for `CCc1cc2c(c3ccc(C(=O)CBr)cc13)CCCC2`, the growth in assay [1] was 89.1%; in assay [2] it was 92.2%; in assay [3] it was 77.5%; in assay [4] it was 91.6%; in assay [5], 109%; in assay [6] it was 109%. The growth in assay [7] is 88.3%; in assay [8], 93%; in assay [9] it was 99.7%; in assay [10], 102%; in [11], 107%; in [12] it was 86.4%. Besides, the growth in [13] is 95.9%; in assay [14], 99.8%; in [15], 92.2%; in assay [16], 105%; in assay [17], 98.3%; in [18], 107%.

With `C=C1C(=O)O[C@H]2[C@H]1CC/C(CNC(=O)c1cc3cc(OC)ccc3[nH]1)=C\CC[C@@]1(C)O[C@@H]21`, the growth in [1] was -54.8% (active); in assay [2] it was -40.5% (active); in [3], 65.4%; in assay [4] it was 46.9%; in [5], 19.3%; in assay [6] it was -67.3% (active). Further, the growth in [7] was -67.5% (active); in assay [8] it was 18.5%; in assay [9], -67.2% (active); in assay [10] it was -73.6% (active); in [11] it was -92% (active); in assay [12] it was -3.44% (active). Moreover, the growth is -61.6% (active) in assay [13]; -55.5% (active) in assay [14]; -39.3% (active) in assay [15]; 37.6% in assay [16]; -60.6% (active) in assay [17]; -42.4% (active) in [18].

With `CCCCCCC1(/C=N/NC(N)=O)NC(=O)NC1=O` (centres undefined), the growth is 94% in assay [1]; 91.4% in [2]; 102% in [3]; 78.3% in [4]; 111% in [5]; 110% in assay [6]. Moreover, the growth in assay [7] is 58%; in [8], 70.5%; in [9] it was 98.2%; in [10], 91.9%; in [11], 107%; in assay [12], 102%. Moreover, the growth in assay [13] was 103%; in assay [14], 110%; in [15], 99.3%; in assay [16], 98.1%; in [17] it was 96.3%; in assay [18] it was 97.3%.

For the origin of these results see PubChem BioAssay (NCI).
